Test results taken from PubChem BioAssay (NCI).
Compounds without any hit were thinned out: in the full panel of roughly 83,000, 20% have a hit.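 The test compound was applied at a single concentration to cells in 96-well plates for 48 hours, and percent growth was recorded.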 Values without a mark were called inactive. The source made the active and inactive calls. Rule for the calls: active = growth percent below 10; inactive = the rest.

How the values were obtained:
Assay in all cases: NCI-60 one-dose screen, 48 h (100 = growth as untreated, 0 = no growth, -100 = all killed)
Settings in all cases: 10 µM unless noted
DU-145 prostate = tested on: DU-145 prostate
K-562 leukemia = tested on: K-562 leukemia
MALME-3M melanoma = tested on: MALME-3M melanoma
MDA-MB-231 breast = tested on: MDA-MB-231 breast
RXF 393 renal = tested on: RXF 393 renal
SF-268 CNS = tested on: SF-268 CNS
SF-539 CNS = tested on: SF-539 CNS
UACC-257 melanoma = tested on: UACC-257 melanoma
M14 melanoma = tested on: M14 melanoma
HCT-15 colon = tested on: HCT-15 colon
HT29 colon = tested on: HT29 colon
SNB-75 CNS = tested on: SNB-75 CNS
SNB-19 CNS = tested on: SNB-19 CNS
U251 CNS = tested on: U251 CNS
PC-3 prostate = tested on: PC-3 prostate
SK-MEL-5 melanoma = tested on: SK-MEL-5 melanoma
UACC-62 melanoma = tested on: UACC-62 melanoma
LOX IMVI melanoma = tested on: LOX IMVI melanoma
SK-MEL-28 melanoma = tested on: SK-MEL-28 melanoma

| Structure (SMILES) | growth (DU-145 prostate) [%] | growth (K-562 leukemia) | growth (MALME-3M melanoma) [%] | growth (MDA-MB-231 breast) [%] | growth (RXF 393 renal) | growth (SF-268 CNS) [%] | growth (SF-539 CNS) | growth (UACC-257 melanoma) [%] | growth (M14 melanoma) | growth (HCT-15 colon) [%] | growth (HT29 colon) [%] | growth (SNB-75 CNS) [%] | growth (SNB-19 CNS) [%] | growth (U251 CNS) [%] | growth (PC-3 prostate) [%] | growth (SK-MEL-5 melanoma) | growth (UACC-62 melanoma) | growth (LOX IMVI melanoma) [%] | growth (SK-MEL-28 melanoma) [%] |
| --- | --- | --- | --- | --- | --- | --- | --- | --- | --- | --- | --- | --- | --- | --- | --- | --- | --- | --- | --- |
| C#CCNC(=S)N/N=C(\C)c1ccccn1 | 15.4 | 15.2% | 12.1 | 39.5 | 6.73% (active) | 14.7 | 1.69% (active) | 16.4 | -21.7% (active) | 28.4 | 31.5 | 43.4 | 38.8 | 23.1 | 48.1 | -30.5% (active) | -5.96% (active) | 15.3 | 55.3 |
| CC(=O)O[C@H]1[C@H](CC#CC#CC[C@@H]2C[C@]3(C)[C@H]4CC=C5[C@H]6[C@@H](C)[C@H](C)CC[C@]6(C(=O)NCCN(CCN)CCN)CC[C@@]5(C)[C@]4(C)CC[C@H]3C(C)(C)[C@H]2OC(C)=O)C[C@]2(C)[C@H]3CC=C4[C@H]5[C@@H](C)[C@H](C)CC[C@]5(C(=O)NCCN(CCN)CCN)CC[C@@]4(C)[C@]3(C)CC[C@H]2C1(C)C | 86 | 18.3% | 67.8 | 59.6 | 57.9% | 87.1 | 84.2% | 96 | 63.1% | 26.8 | 58.1 | 68.1 | 31.9 | 36.2 | 51.7 | 92.2% | 40.9% | 50.9 | 85 |
| CC(=O)O[C@H]1[C@H](CC#CC#CC[C@@H]2C[C@]3(C)[C@H]4CC=C5[C@H]6[C@@H](C)[C@H](C)CC[C@]6(C(=O)NCCCCCCCCN)CC[C@@]5(C)[C@]4(C)CC[C@H]3C(C)(C)[C@H]2OC(C)=O)C[C@]2(C)[C@H]3CC=C4[C@H]5[C@@H](C)[C@H](C)CC[C@]5(C(=O)NCCCCCCCCN)CC[C@@]4(C)[C@]3(C)CC[C@H]2C1(C)C | 110 | 108% | 105 | 103 | 94.6% | 102 | 94.1% | 106 | 102% | 108 | 98.2 | 94.7 | 107 | 98.2 | 92.8 | 105% | 112% | 96.9 | 124 |
| CCN(CC)CCCNc1cccc2c(C)cc(OC)nc12 | 114 | 92.3% | 107 | 81 | 93.9% | 104 | 88.8% | 98.9 | 93.2% | 94.9 | 87.6 | 76.8 | 94.9 | 94.3 | 75.1 | 91.3% | 85.3% | 105 | 103 |
| CC1=C(C(=O)Nc2ccc(F)cc2)C(c2ccc(Cl)cc2)C2=C(CC(C)(C)CC2=O)N1 (stereo not drawn) | 105 | 74% | 160 | 82 | 96.4% | 86.3 | 94% | 95.3 | 98.5% | 84.6 | 98 | 66 | 86 | 81.6 | 61.7 | 75.9% | 77.4% | 87.8 | 82.6 |
| O=[N+]([O-])c1cccc([I+]c2ccccc2)c1 | 58.5 | 27.3% | 49.4 | 83.2 | 72.4% | 50.1 | 65.6% | 80.1 | 56.6% | 52.5 | 27.3 | 46.9 | 71.3 | 52.1 | 59.1 | -2.62% (active) | 52.2% | 36.2 | 61.5 |
| CN1CCN(Cc2ccc(NC(=O)c3cncc(C#Cc4ncc5cnccn45)c3)cc2C(F)(F)F)CC1 | 46.8 | 8.73% (active) | 14.7 | 25.6 | 51.1% | 56.4 | 37.8% | 55.3 | 9.27% (active) | 56.7 | 27.4 | 38.1 | 94.5 | 64.2 | 54.9 | 55.3% | 57.3% | 26.5 | 38.1 |
